Among the data in PubChem BioAssay (Tox21) are Potency and activity change, negative = cytotoxic values, retold here.

Several values for one entry are separate records, joined by “and”; a condition that tells them apart may be missing. Identical values can stand only once. Inconclusive results are not listed. Entries that show only a call come without a potency. Values without a mark were called inactive. Activity calls are given as the source filed them. Calls follow the shape of the dose curve; as a rule, active = well fitted cell-killing curve with a large enough effect in the repeat runs; inconclusive = weak or mixed curves; inactive = flat fitted curve, though single readings scatter.
Potency is read from the fitted curve at half-maximal effect.

A short description of this assay: qHTS RealTime-Glo MT Cell Viability Assay in HepG2 cells - 32 hour (AID 1224877). Also: nearly all actives have a fitted effect of over 55% in size. To be noted: RealTime-Glo luminescence; series mostly up to 76.8 µM. From the text:
U.S. Tox21 Program National Center for Advancing Translational Sciences [NCATS] NIH Chemical Genomics Center [NCGC] U.S. Environmental Protection Agency [EPA] National Institutes of Environmental Health Sciences [NIEHS] National Toxicology Program [NTP] U.S. Food and Drug Administration [FDA] Tox21 Assay Overview: Measure of cell viability is critical in the cell-base assay. Analysis of cell viability is necessary for the characterization of cell responses to cytotoxic drugs and environmental stress. A RealTime-Glo MT Cell Viability Assay to monitor cell viability in real time of continues cell culture during 40 hours of compound treatment was used to screen Tox21 10K library compounds in HepG2 cells. The RealTime-Glo MT Cell Viability Assay is a nonlytic, homogeneous, bioluminescent method to measure cell viability in real time using a simple, plate-based method. The assay involves adding NanoLuc luciferase and a cell-permeant prosubstrate to cells in culture. Viable cells reduce the proprietary prosubstrate to generate a substrate for NanoLuc luciferase. This substrate diffuses from cells into the surrounding culture medium, where it is rapidly used by the NanoLuc Enzyme to produce a luminescent signal. The signal correlates with the number of viable cells, making the assay well suited for cytotoxicity studies.
Tox21 Assay Protocol Summary: The mixture of HepG2 cell suspension and reagents were dispensed at 600cells/6 ul/well in 1536-well tissue culture treated black solid bottom plates using a Multidrop dispenser. After the assay plates were incubated at a 37 C/5% CO2 incubator for 5 hours, 23 nL of compounds dissolved in DMSO, positive and negative controls was transferred to the assay plate by a pintool work station. The plates were incubated at 37 C for 40 hours. The luminescence intensity were measured at 0h, 8h, 16h, 24h, 32h and 40h time points using ViewLux plate reader during compound treatment.
For `NS(=O)(=O)c1ccccc1Cl`, the Potency entry is “inactive”.
Same read-out and setting: as for `CC(=O)OCC(=O)[C@@]1(O)CCC2C3CCC4=CC(=O)CC[C@]4(C)C3[C@@H](O)C[C@@]21C` (stereo not given in full), the entry is “inactive”; as for `CN1C(=O)N(C)C(O)C1O` (stereo not given), “inactive”.
The same measure, in the same setting: with `COC(=O)CC(C)=O` the entry was “inactive”; with `CN(C)CCCN1c2ccccc2CCc2ccc(Cl)cc21`, 49 µM (active) and 23.9 µM (active); with `CC/C=C\CCOC(C)=O`, “inactive”.
On to `CCOC(=O)CCC(C)=O`, for which the Potency entry is “inactive”.
Take `CN1CCCC1`: the Potency entry is “inactive”.
As to `C1CN(CCOCCN2CCOCC2)CCO1`, the Potency result is “inactive”.
Take `CCS(=O)(=O)c1ccc(OC)c(C(=O)OC)c1`: the Potency result is “inactive”.
As to `CCc1cccc2c(CCO)c[nH]c12`, the Potency result is “inactive”.
On the same count and under the same terms, with `CCCCCOC(=O)CCCCC` the entry was “inactive”.
Same read-out and setting: as for `CCCCCCCCS(=O)(=O)Cl`, the entry is “inactive”; as for `CCc1ccc(O)c(OC)c1`, “inactive”.
`OC(CCN1CCCCC1)(c1ccccc1)C1CC2C=CC1C2` (stereo not given): the Potency entry is “inactive”.
Same read-out and setting: as for `CC(NC(CCc1ccccc1)C(=O)O)C(=O)N1C(=O)N(C)CC1C(=O)O` (stereo not given), the entry is “inactive”; as for `COC(=O)c1ccc(C)cc1C1=NC(C)(C(C)C)C(=O)N1` (stereo not given), “inactive”; as for `CC(C)NC(=O)NC(C)C`, “inactive”.
Regarding `C[C@H](NC(CCc1ccccc1)C(=O)O)C(=O)N1CCC[C@H]1C(=O)O` (stereo not given in full), the Potency result was “inactive”.
Consider `CCC(C)C1CCCCC1=O` (stereo not given), for which the Potency entry is “inactive”.
The same measure, in the same setting: as for `C=C1CC[C@H]2C[C@@H]1C2(C)C`, the entry is “inactive”; as for `CCCCC/C=C\CCC=O`, “inactive”; as for `COC(=O)C1=C(C)NC(C)=C(C(=O)OC)C1c1ccccc1[N+](=O)[O-]`, “inactive”.
Still for that read-out and setting: with `CC[N+](C)(C)c1cccc(O)c1` the entry was “inactive”.
In the case of `CO[C@]12C[C@@H](COC(=O)c3cncc(Br)c3)CN(C)[C@@H]1Cc1cn(C)c3cccc2c13`, the Potency entry was “inactive”.
Still for that read-out and setting: with `CCCCC(CC)COC(=O)c1ccccc1O` (stereo not given) the entry was “inactive”.
Same read-out and setting: with `Cc1nc2c([nH]1)c(=O)n(C)c(=O)n2Cc1ccco1` the entry was “inactive”; with `NC(=O)c1cn(Cc2c(F)cccc2F)nn1`, “inactive”.
As to `C[C@](N)(Cc1ccc(O)cc1)C(=O)O`, the activity change, negative = cytotoxic is 3.47% [at 6.97 µM].
Turning to `CC(C)(c1ccc(O)cc1)c1ccc(O)cc1`, the Potency result is “inactive”.
On the same count and under the same terms, with `NC(=O)Nc1ccccc1` the entry was “inactive”; with `COc1ccc2c(c1)CCCC2=O`, “inactive”; with `CCOC(C)(C)C`, “inactive”.
The same measure, in the same setting: with `CCOC(=O)c1ccc(C)cc1` the entry was “inactive”; with `O=C(O)CCCc1ccccc1`, “inactive”.
As for `COC(=O)c1c(Cl)c(Cl)c(C(=O)OC)c(Cl)c1Cl`, the Potency result is “inactive”.
Still for that read-out and setting: as for `CN1N=C(C(N)=O)CCC1=O`, the entry is “inactive”.
As for `NCCCNCCSP(=O)(O)O`, the activity change, negative = cytotoxic is 1.78% [at 6.97 µM].
As to `CN1CC(=O)NC1=N`, the Potency result was “inactive”.
With `C=C(C)CS(=O)(=O)O`, the Potency entry was “inactive”.
